Records with an inconclusive call do not appear. Activity calls are given as the source filed them. How the source made its calls, unless noted: active means hit-call score of the fitted dose curve at least 0.9, where 1 is the maximum; inactive means score below 0.9.
Key:
[1] = ATG_TAL_CIS: Attagene CIS-FACTORIAL HepG2 Assay for human TAL Basal Promoter (AID 2282966); details: HepG2 Attagene cis-factorial TAL promoter reporter; actives raise or lower the signal;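 further: background control endpoint measuring basal TAL promoter reporter mRNA not a specific factor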
Method in brief: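 HepG2 cells were transiently transfected with promoter-driven multiplexed reporter units and dosed for 24 h. Reporter mRNA was measured by RT-PCR with capillary electrophoresis fluorescence; bidirectional fits used DMSO as baseline, serving as a background control.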

[2] = ATG_TGFb_CIS: Attagene CIS-FACTORIAL HepG2 Assay for human Transforming Growth Factor (TGF) (AID 2282967); details: HepG2 Attagene CIS TGFb reporter, mRNA transcription; actives raise or lower the signal
Method in brief: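 Bidirectional fitting relative to DMSO gave the endpoint. Underlying data: reporter mRNA from HepG2 cells carrying transiently transfected cis-regulated reporter constructs, harvested 24 h after dosing and analyzed by RT-PCR and capillary electrophoresis.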

[3] = ATG_VDRE_CIS: Attagene CIS-FACTORIAL HepG2 Assay for human Vitamin D Receptor Element (VDRE) (AID 2282968); details: HepG2 VDRE cis-reporter transcription, actives raise or lower the signal
Method in brief: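 HepG2 cells transiently transfected with cis-element reporter units, dosed 24 h; reporter mRNA measured by RT-PCR, 6-FAM labeling, HpaI digestion and capillary electrophoresis. Activity fitted bidirectionally against DMSO baseline.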

[4] = target: X-box-binding protein 1 (Homo sapiens) (UniProt P17861); experiment: ATG_Xbp1_CIS: Attagene CIS-FACTORIAL HepG2 Assay for human X-box Binding Protein 1 (XBP1) (AID 2282972); details: HepG2 XBP1 cis-element reporter, Attagene multiplex; actives raise or lower the signal
Method in brief: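 HepG2 cells transiently transfected with multiple cis-element reporter units report endogenous TF activity; 24 h exposure, then reporter mRNA measured by RT-PCR, 6-FAM labelling, HpaI digestion and capillary electrophoresis. Bidirectional fitting versus DMSO.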

[5] = ATG_M_19_TRANS: Attagene TRANS-FACTORIAL HepG2 Assay for M19 Transcription Factor (Internal Marker) (AID 2282974; active means hit-call score of the fitted dose curve at least 0.9, where 1 is the maximum); details: HepG2 Attagene TRANS-FACTORIAL M19 internal marker reporter
Method in brief: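 Reporter mRNA induction was measured in transfected HepG2 cells 24 h after dosing. Endpoint fitted upward relative to DMSO and serves as a background control within the multiplexed TRANS panel.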

Measured: outcome

Chain of X-box-binding protein 1 (Homo sapiens) (P17861 whole entry, looked up): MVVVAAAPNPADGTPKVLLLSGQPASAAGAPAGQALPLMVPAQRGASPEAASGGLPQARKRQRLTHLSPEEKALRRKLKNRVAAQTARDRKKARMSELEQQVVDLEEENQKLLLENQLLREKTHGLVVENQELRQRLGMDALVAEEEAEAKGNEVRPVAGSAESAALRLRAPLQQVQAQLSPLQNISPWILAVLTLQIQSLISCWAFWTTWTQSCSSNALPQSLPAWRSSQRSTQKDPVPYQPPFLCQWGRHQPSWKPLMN

CC(=O)c1cccnc1
inactive: all assays above

From PubChem BioAssay (EPA / NIEHS)
